IMPase inh: cell-permeable inhibitors of inositol monophosphatase (IMPase) | P97697 | CHO-M1 cells, IP1 accumulation, HTRF TR-FRET ratio | inhibition (IP1 accumulation), % at 46.1 µM | 120,000 tested, under 10 active | AID 901; active = well fitted curve in the direction sought with a large enough effect in the signal ratio, not every such curve was filed as active; inconclusive = small, poorly fitted or top-dose-only effect, or a change in a side signal; inactive = no such curve, though single readings can be large or run the other way; the % refers to the signal ratio;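 also: cells stimulated with carbachol in lithium chloride buffer; plate controls were DMSO basal wells for no effect and reference inhibitor wells for full effect; higher means more IMPase inhibition seen as more IP1 and lower FRET ratio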
Target sequence (P97697 whole entry, looked up): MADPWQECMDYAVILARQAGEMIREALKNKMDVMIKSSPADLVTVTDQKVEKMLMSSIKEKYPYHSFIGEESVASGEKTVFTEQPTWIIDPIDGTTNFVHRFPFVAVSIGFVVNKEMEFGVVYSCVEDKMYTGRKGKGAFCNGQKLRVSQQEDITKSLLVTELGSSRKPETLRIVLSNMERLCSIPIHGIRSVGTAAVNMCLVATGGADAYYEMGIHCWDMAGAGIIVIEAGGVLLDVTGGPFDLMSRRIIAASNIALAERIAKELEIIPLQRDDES
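CHO-M1 cells (CHO stably expressing M1 receptor), compound up to 46 uM final, stimulated with carbachol (50 uM as added) in buffer with 50mM LiCl, pH 7.4, 30 min at 37C. Cytosolic IP1 read by TR-FRET; AC50 from Hill fits.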
ALDH1A1 block: ALDH1A1 (human) enzyme inhibition. hit rate 7.3% among 220,000. P00352. Potency, µM (titrated, usually from 75.3 µM), without a hit: top-dose activity, negative = inhibition, most hits filed as inhibitors. Purified ALDH1A1, NADH fluorescence, propionaldehyde substrate;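 also: potency is read from the fitted curve at half-maximal effect; plate controls were no enzyme wells and a reference inhibitor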
HPGD inh: HPGD (human) dehydrogenase inhibition. P15428. hit rate 4.3% among 150,000. purified HPGD, NADH fluorescence kinetic, PGE2 substrate. Potency, µM, for the others: at the highest dose activity change, negative = inhibition, most hits filed as inhibitors; also: potency is read from the fitted curve at half-maximal effect
Target sequence (P15428 whole entry, looked up): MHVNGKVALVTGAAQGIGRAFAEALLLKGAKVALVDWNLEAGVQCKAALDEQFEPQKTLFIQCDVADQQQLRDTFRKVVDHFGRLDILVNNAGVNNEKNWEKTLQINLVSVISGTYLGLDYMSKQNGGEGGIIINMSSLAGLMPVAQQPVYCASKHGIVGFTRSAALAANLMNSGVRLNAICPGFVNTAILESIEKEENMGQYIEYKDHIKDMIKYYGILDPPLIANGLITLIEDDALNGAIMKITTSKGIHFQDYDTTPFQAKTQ
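NADH formation kinetics: reaction with 30 uM PGE2 and 1 mM NAD+ (final), 20 nM enzyme, Tris-HCl pH 8 with Tween 20, after 15 min compound preincubation at room temperature. Fluorescence change, last versus first of five reads.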
PNC assembly inh: blocks assembly of the perinucleolar compartment | PC3M PTB-GFP, PNC prevalence imaging, 16 h; active compounds read low | activity change (PNC), negative = inhibition, % at 10 µM | hit rate 3.1% among 140,000 | AID 2417;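 active = readout at or below -70, meaning at least 70% loss of cells showing the perinucleolar compartment, a nuclear body marking cancer cells; inconclusive = readout between -30 and a set limit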;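 also: plate controls were DMSO wells for no effect and camptothecin positive control wells for full effect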
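PC3M cells stably expressing PTB-GFP, 750–1000 cells/well, treated 16 h at 37 °C with compound (23 nl of library stock), in duplicate. After paraformaldehyde fixation and Hoechst stain, imaged at 20x; PNC prevalence scored by image analysis.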
IMPase Li cell: membrane-permeable IMPase blocker, potentiated with lithium. CHO-M1 cells, IP1 TR-FRET (IP-One), carbachol + lithium. Potency, µM (titrated, usually from 59.4 µM), without a hit: at the highest dose activity, negative = IMPase inhibition, usual class: inhibitors. hit rate 0.35% among 210,000. AID 1457; active = well fitted inhibition curve with a large enough effect; inconclusive = small, poorly fitted or top-dose-only effect; inactive = no such curve, though single readings can be large or run the other way;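 also: IP1 builds up when IMPase is blocked and the TR-FRET signal falls; potency is read from the fitted curve at half-maximal effect; plate controls were basal vehicle for no effect and high inhibitor control for full effect; nearly all actives have a fitted effect of over 50% in size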
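Test compounds were applied to CHO-M1 cells previously cultured for 16–30 h at 2000 per well. A small lithium amount accompanied them; after 30 min at 37C, IP1 was quantified by TR-FRET.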
* = called active by the depositor; ? = inconclusive; . = not tested or not shown; [ ] = remark or other dose. The list is not random: actives were taken first. Their share in the collection is about 11%. Unless noted, calls follow the shape of the dose curve; as a rule, active = well fitted inhibition curve with a large enough effect (not every such curve was filed as active); inconclusive = small, poorly fitted or top-dose-only effect, or another doubt; inactive = no such curve, though single readings can be large or run the other way. Unless noted, % is scaled to controls: 0 for no effect and ±100 for the full control effect.

SMILES	IMPase inh	ALDH1A1 block	HPGD inh	PNC assembly inh	IMPase Li cell
Cc1cccc(NC(=S)N2CCn3cccc3C2c2cccnc2)c1 (configuration not stated)	-2	?	-2%	?	10%
Cc1c(Br)cc(C(=O)NCc2ccco2)c(C)c1C	8	?	25µM*	?	31%[38.3 µM]
O=C(NC1CCCC1)c1ccc(CSc2nc3ccncc3n2Cc2ccc(F)cc2)cc1	.	-7%	3.2µM*	56	1%
CCCN1CNC(=S)N(c2cc(C)ccc2C)C1	-5	-3%	-8%	-100*	4%
C=CCN=c1scc(C)n1/N=C/c1ccc(O)c(O)c1	.	22µM*	.	.	18%
Cc1ccc(NNS(=O)(=O)c2ccc(C)cc2)cc1	-12	6.3µM*	4µM*	?	-3%[38.3 µM]
Cc1ccc(SCC(=O)Nc2ccc(S(N)(=O)=O)cc2)cc1	.	-4%	.	.	-5%
Cc1ccc(N=C2CCCN2Cc2ccccc2)c(C#N)c1	15	-10%	1%	59	7%
CC(C)CC(=O)Nc1ccc(-c2nnn(CC(=O)NCc3ccco3)n2)cc1	.	-4%	.	.	8%
O=c1/c(=C/c2ccco2)sc2n1CN(c1cccc(Br)c1)CN=2	8	?	25µM*	?	78%[38.3 µM]
O=C(O)c1ccccc1CSc1nc2ccccc2o1	0	8%	-12%	11	-2%[38.3 µM]
CCCC(=O)OC(=O)CCC	.	?	-10%	.	-6%
CCN(CC(=O)Nc1ccc2c(c1)OCCO2)CC(=O)Nc1ccc2c(c1)OCO2	.	10µM*	.	.	-12%
CCOC(=O)c1c(NC(=O)c2ccc(N3C(=O)[C@@H]4[C@H](C3=O)[C@H]3C=C[C@@H]4C3)cc2)sc2c1CC(C)CC2 (some centres not stated)	.	?	?	-125*	-1%
C=Cc1ccc(COc2ccc3oc(-c4ccccc4)c(C(=O)OCC)c3c2)cc1	-1	.	.	.	.
Cc1nc(Nc2ccccc2)sc1-c1ccccc1	10	22µM*	.	218	.
CC(C)c1cc(=O)oc2c3c4c(cc12)CCCN4CCC3	2	?	?	5	-14%[38.3 µM]
C=CCN=C1NN=C(c2ccc3c(c2)OCCO3)CS1	.	20µM*	.	.	19%
CCCC[C@@H](C=O)NC(=O)[C@H](CC(C)C)NC(=O)OCc1ccccc1	.	-15%	.	.	23%
CC(C)C1CC(CCNCc2ccc(N(C)C)cc2)(c2ccccc2)CCO1 (configuration not stated)	-3	20µM*	.	-28	.
COc1ccc(C(=O)COc2ccc(F)cc2)c(O)c1C	.	2%	.	.	1%
CN(C)S(=O)(=O)c1ccc(C(=O)OCC(=O)Nc2sc3c(c2C#N)CCCCC3)cc1	.	-15%	-4%	54	0%
O=C(NC1CC2CCC1C2)C1COc2ccccc2O1 (configuration not stated)	2	3%	14µM*	-86*	0%[38.3 µM]
COc1cccc(C(=O)CSc2nnnn2C2CCCCC2)c1	1	2.8µM*	-25%	?	50%[38.3 µM]
COc1ccc(-n2c(-c3cccc(OC)c3)nc(=S)c3c2CCCC3)cc1	?	?	-20%	-23	7.9µM*
SMILES	IMPase inh	ALDH1A1 block	HPGD inh	PNC assembly inh	IMPase Li cell
O=C(CN(c1ccccc1F)S(=O)(=O)c1ccccc1)N1CCCCCC1	4	28µM*	3%	-1	40%[38.3 µM]
CCCc1cc(=O)[nH]c(SCc2cccnc2)n1	2	-4%	20µM*	410	-2%
Cc1ccccc1N1CCN(C2=NC(=O)/C(=C\c3cccs3)S2)CC1	.	16µM*	25µM*	21	13%
O=C(NCc1cccc(CNC(=O)C(=O)NCc2ccco2)c1)C(=O)NCc1ccco1	.	0%	.	.	7%
N=C1C(c2nc3ccccc3c(=O)[nH]2)=C(O)CN1CCc1ccccc1	-3	?	?	22	11µM*
CCOc1ccc(NC(=O)COc2ccc(C(=O)NCCc3ccccc3)cc2)cc1	-7	-1%	.	-105*	.
Cc1ccc(/C=N/NC(=O)CCn2nc(C)cc2C)c(C)c1	.	2%	.	.	6%
CCOC(=O)c1cnc(-n2nc(C)cc2C)nc1NC1CCCCC1	9	25µM*	.	?	.
